Key:
[1] = target: T1, Inhibitor of nuclear factor kappa-B kinase subunit epsilon (Homo sapiens) (UniProt Q14164); conditions: at 1 µM;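 note: reported values are averaged percent inhibition figures against human IKKε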
T1 sequence (whole entry): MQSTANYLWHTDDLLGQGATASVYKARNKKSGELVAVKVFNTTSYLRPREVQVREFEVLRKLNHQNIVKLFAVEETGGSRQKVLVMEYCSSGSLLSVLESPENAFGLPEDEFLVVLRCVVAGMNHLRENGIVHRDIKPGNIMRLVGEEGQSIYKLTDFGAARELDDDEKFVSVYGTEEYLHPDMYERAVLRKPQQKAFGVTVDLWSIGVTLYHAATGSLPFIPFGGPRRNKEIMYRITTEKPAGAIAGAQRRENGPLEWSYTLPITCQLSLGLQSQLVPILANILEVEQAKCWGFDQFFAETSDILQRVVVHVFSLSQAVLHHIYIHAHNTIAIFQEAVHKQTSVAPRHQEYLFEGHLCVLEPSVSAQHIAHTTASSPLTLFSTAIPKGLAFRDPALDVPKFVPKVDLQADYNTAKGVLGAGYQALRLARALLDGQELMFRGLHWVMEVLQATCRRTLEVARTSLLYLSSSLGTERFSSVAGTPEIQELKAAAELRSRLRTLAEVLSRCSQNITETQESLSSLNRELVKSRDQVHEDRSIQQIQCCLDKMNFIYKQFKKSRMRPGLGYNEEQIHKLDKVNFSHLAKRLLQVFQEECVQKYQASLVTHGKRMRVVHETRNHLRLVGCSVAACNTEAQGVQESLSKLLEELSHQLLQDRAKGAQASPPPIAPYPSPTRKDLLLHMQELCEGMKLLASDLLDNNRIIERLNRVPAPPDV

[2] = target: T2, Serine/threonine-protein kinase Nek1 (Homo sapiens) (UniProt Q96PY6); conditions: at 0.1 µM
T2 sequence (whole entry): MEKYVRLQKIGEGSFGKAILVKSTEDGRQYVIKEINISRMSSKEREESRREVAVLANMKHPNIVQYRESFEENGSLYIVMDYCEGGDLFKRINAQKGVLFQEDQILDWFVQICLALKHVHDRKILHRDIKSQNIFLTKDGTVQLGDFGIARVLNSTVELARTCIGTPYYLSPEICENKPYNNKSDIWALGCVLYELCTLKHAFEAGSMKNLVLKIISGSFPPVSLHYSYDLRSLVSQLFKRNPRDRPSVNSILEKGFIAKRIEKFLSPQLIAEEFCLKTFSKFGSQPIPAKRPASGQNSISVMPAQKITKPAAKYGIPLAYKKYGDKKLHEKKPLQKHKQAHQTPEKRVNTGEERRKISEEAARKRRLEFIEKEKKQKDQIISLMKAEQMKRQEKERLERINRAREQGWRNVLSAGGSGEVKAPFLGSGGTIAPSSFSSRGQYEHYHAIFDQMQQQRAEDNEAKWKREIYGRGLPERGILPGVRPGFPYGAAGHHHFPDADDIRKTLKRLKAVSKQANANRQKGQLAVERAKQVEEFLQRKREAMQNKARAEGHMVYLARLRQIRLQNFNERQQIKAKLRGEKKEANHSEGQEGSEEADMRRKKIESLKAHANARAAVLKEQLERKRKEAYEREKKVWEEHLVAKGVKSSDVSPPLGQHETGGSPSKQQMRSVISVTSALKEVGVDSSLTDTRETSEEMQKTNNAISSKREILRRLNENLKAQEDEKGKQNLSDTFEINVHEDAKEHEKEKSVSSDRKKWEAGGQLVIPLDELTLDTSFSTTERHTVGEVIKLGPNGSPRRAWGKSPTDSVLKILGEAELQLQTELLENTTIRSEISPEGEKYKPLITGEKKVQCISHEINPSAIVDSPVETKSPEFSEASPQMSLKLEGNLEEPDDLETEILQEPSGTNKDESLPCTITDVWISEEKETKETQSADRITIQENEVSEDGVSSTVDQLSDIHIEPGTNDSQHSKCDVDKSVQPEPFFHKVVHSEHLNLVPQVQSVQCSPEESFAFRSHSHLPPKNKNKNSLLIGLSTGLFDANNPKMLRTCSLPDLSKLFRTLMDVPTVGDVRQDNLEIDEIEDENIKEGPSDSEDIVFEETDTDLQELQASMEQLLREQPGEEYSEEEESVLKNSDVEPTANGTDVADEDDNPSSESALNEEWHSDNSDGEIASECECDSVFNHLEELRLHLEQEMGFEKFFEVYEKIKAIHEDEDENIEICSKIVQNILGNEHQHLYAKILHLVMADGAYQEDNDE

[3] = target: T2, Serine/threonine-protein kinase Nek1 (Homo sapiens); conditions: at 1 µM
[4] = target: T3, Serine/threonine-protein kinase Nek2 (Homo sapiens) (UniProt P51955); conditions: at 0.1 µM
T3 sequence (whole entry): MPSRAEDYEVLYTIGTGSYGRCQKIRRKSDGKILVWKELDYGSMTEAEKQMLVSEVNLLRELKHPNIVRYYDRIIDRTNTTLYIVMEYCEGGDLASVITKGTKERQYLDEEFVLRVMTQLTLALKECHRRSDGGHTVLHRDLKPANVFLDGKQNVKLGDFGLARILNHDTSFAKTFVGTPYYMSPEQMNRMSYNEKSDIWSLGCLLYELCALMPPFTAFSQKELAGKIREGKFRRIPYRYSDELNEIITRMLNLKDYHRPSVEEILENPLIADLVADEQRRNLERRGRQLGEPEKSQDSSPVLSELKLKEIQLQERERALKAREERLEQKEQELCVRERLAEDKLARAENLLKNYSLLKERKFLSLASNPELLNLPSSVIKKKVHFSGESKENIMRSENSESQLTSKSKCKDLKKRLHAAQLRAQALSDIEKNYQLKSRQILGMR

[5] = target: T3, Serine/threonine-protein kinase Nek2 (Homo sapiens); conditions: at 1 µM
[6] = target: Serine/threonine-protein kinase Nek6 (Homo sapiens) (UniProt Q9HC98); conditions: at 0.1 µM
[7] = target: Serine/threonine-protein kinase Nek6 (Homo sapiens) (UniProt Q9HC98); conditions: at 1 µM
[8] = target: Serine/threonine-protein kinase Nek7 (Homo sapiens) (UniProt Q8TDX7); conditions: at 0.1 µM
[9] = target: Serine/threonine-protein kinase Nek7 (Homo sapiens) (UniProt Q8TDX7); conditions: at 1 µM
[10] = target: T4, Serine/threonine-protein kinase Nek9 (Homo sapiens) (UniProt Q8TD19); conditions: at 0.1 µM
T4 sequence (whole entry): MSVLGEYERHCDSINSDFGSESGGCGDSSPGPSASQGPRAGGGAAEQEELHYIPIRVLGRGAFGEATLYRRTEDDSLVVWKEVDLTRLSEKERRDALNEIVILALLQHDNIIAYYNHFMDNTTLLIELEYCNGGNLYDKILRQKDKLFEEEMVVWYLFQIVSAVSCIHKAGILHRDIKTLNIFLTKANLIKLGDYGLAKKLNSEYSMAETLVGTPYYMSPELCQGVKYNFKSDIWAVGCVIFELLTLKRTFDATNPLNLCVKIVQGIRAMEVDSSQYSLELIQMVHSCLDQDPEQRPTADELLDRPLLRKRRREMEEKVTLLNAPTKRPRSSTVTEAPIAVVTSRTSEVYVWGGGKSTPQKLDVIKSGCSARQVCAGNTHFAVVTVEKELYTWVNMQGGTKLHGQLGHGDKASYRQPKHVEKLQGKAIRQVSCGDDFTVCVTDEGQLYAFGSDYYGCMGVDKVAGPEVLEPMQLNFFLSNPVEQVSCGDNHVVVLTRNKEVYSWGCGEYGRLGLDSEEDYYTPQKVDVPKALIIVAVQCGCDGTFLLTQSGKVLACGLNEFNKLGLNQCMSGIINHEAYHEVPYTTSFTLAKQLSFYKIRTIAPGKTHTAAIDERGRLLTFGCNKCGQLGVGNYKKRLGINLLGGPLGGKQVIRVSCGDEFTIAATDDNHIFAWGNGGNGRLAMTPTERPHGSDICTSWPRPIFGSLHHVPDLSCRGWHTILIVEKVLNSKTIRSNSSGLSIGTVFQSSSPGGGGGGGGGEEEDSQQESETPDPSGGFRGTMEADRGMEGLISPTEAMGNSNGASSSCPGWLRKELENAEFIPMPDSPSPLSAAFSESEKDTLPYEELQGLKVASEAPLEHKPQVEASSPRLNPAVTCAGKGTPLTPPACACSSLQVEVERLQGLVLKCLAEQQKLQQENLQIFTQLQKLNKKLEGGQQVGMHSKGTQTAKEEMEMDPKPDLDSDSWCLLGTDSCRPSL

[11] = target: T4, Serine/threonine-protein kinase Nek9 (Homo sapiens); conditions: at 1 µM
[12] = target: Serine/threonine-protein kinase PLK1 (Homo sapiens) (UniProt P53350); conditions: at 0.1 µM
[13] = target: Serine/threonine-protein kinase PLK1 (Homo sapiens) (UniProt P53350); conditions: at 1 µM
[14] = target: T5, Dual specificity protein kinase TTK (Homo sapiens) (UniProt P33981); conditions: at 0.1 µM
T5 sequence (whole entry): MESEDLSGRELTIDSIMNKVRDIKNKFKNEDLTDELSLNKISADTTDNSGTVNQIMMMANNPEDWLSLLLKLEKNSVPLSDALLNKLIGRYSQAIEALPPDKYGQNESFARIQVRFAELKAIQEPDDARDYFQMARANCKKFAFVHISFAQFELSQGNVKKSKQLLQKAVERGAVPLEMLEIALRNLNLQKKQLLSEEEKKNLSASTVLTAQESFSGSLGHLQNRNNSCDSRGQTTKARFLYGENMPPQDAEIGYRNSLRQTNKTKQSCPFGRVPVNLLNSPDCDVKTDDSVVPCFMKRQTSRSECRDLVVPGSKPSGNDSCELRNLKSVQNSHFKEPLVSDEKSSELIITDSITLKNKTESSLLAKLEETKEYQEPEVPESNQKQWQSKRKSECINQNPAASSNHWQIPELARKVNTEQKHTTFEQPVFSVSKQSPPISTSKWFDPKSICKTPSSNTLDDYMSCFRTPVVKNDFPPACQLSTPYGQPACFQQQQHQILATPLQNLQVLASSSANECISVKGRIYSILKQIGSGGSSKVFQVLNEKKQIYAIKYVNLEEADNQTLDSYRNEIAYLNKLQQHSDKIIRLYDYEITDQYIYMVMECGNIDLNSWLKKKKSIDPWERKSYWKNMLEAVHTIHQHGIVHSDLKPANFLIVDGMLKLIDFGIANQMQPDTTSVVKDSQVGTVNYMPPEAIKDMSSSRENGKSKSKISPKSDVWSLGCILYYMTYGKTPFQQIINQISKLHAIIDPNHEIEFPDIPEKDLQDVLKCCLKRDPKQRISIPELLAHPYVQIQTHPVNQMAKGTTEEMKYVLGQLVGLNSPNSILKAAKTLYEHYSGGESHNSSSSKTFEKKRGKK

[15] = tested on: T6, Receptor-type tyrosine-protein kinase FLT3 (Homo sapiens), P36888 [D835Y]; conditions: at 1 µM
T6 sequence (whole entry): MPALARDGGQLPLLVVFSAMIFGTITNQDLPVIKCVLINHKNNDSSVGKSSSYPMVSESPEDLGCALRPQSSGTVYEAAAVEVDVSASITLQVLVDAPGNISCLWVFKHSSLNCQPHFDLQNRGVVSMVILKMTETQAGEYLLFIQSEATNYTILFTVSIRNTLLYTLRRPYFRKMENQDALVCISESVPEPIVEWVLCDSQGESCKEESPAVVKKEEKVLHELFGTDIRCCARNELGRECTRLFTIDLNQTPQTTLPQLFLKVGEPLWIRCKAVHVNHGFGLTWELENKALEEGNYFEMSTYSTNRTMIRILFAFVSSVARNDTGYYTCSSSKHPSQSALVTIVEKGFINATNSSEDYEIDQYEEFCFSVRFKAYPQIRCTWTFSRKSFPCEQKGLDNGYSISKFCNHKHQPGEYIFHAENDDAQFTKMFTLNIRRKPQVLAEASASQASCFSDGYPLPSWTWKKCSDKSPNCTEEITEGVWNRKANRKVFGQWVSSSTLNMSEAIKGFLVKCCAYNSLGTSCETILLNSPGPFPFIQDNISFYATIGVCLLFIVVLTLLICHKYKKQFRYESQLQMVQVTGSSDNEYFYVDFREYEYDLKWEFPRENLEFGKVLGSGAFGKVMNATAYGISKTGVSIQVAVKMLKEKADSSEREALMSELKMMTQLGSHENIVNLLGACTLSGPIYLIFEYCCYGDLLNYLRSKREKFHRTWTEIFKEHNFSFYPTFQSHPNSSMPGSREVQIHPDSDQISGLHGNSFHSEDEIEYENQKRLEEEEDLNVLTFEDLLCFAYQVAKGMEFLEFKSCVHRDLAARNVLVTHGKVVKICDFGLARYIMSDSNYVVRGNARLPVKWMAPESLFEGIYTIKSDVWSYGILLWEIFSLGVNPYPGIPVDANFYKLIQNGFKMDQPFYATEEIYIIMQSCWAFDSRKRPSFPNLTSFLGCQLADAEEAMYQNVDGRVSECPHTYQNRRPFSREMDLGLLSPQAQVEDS

[16] = target: Vascular endothelial growth factor receptor 3 (Homo sapiens) (UniProt P35916); conditions: at 0.1 µM
[17] = target: Vascular endothelial growth factor receptor 3 (Homo sapiens) (UniProt P35916); conditions: at 1 µM
[18] = target: Macrophage colony-stimulating factor 1 receptor (Homo sapiens) (UniProt P07333); conditions: at 0.1 µM
[19] = target: Macrophage colony-stimulating factor 1 receptor (Homo sapiens) (UniProt P07333); conditions: at 1 µM
[20] = target: Tyrosine-protein kinase Fyn (Homo sapiens) (UniProt P06241); conditions: at 0.1 µM
Tyrosine-protein kinase Fyn (Homo sapiens), sequence (P06241 2-537 limits assumed): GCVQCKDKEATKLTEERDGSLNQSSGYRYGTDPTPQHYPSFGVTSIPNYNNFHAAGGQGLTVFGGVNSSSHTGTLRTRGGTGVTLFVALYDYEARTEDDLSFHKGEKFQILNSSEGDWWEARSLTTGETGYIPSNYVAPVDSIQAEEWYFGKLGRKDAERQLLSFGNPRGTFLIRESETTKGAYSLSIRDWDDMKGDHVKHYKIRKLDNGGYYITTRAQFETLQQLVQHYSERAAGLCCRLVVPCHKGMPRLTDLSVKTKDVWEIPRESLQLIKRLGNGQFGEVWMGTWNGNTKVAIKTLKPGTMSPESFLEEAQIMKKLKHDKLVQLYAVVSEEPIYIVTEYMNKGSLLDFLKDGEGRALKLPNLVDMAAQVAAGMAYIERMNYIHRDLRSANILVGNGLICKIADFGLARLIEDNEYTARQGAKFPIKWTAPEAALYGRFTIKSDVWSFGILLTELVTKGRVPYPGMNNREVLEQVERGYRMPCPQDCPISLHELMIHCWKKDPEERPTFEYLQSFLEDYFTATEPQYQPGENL

Serine/threonine-protein kinase Nek7 (Homo sapiens), sequence (Q8TDX7 whole entry, looked up): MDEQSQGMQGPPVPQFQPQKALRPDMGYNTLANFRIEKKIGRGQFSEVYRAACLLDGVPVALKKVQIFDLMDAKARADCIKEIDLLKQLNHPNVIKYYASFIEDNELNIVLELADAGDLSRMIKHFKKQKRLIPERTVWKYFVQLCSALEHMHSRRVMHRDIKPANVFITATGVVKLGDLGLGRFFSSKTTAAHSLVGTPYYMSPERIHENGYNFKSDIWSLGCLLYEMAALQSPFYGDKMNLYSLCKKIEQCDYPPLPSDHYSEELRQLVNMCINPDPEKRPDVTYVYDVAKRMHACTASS
Serine/threonine-protein kinase PLK1 (Homo sapiens), sequence (P53350 whole entry): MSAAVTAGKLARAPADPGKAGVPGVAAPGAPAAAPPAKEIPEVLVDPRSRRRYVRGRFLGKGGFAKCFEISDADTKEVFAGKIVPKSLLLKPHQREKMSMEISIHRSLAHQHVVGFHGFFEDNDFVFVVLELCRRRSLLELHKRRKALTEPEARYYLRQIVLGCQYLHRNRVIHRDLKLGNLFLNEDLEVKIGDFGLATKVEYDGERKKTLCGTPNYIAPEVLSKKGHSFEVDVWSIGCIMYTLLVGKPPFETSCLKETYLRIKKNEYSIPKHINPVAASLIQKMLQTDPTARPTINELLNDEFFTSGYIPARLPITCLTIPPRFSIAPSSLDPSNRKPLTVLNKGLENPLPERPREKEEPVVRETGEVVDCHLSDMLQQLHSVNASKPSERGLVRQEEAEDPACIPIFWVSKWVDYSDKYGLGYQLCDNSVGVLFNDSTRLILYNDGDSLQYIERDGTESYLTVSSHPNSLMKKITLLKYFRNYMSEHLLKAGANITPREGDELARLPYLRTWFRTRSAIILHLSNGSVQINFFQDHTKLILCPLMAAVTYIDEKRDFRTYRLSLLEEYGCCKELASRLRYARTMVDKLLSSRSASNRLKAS
Vascular endothelial growth factor receptor 3 (Homo sapiens), sequence (P35916 whole entry): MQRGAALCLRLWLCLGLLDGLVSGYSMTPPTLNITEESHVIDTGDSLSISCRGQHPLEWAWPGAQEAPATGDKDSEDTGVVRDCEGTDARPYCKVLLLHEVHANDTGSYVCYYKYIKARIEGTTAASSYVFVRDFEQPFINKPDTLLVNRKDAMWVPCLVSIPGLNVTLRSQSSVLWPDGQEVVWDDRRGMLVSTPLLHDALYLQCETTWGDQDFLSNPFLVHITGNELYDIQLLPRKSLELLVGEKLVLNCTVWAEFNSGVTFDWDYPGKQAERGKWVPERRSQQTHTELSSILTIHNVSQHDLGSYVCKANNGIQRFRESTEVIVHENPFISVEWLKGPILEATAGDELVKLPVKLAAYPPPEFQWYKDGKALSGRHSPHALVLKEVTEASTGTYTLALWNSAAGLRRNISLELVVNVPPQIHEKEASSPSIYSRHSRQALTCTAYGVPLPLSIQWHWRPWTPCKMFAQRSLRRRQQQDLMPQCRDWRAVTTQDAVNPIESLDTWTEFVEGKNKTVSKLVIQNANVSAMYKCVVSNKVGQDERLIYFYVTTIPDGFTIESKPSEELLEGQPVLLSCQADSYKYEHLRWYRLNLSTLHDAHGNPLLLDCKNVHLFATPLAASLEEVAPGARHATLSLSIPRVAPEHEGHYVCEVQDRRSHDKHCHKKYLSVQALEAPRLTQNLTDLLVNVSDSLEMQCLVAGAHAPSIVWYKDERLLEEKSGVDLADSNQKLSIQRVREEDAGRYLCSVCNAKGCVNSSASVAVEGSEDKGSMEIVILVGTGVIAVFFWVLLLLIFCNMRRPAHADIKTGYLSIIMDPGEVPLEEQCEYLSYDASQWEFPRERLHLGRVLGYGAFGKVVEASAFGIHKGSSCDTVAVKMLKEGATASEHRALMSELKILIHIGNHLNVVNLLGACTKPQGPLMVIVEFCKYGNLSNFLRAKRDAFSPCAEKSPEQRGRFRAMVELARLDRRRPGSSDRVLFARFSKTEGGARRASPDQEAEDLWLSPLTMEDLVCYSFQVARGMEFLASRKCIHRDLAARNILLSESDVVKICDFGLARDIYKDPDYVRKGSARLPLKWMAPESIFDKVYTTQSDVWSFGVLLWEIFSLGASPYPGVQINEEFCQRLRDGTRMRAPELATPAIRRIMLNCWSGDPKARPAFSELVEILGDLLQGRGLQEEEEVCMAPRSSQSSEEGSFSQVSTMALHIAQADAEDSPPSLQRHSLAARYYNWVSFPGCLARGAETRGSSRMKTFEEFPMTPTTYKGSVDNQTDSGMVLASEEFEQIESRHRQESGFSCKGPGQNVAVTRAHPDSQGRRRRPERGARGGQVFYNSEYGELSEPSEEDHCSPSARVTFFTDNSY
Serine/threonine-protein kinase Nek6 (Homo sapiens), sequence (Q9HC98 whole entry): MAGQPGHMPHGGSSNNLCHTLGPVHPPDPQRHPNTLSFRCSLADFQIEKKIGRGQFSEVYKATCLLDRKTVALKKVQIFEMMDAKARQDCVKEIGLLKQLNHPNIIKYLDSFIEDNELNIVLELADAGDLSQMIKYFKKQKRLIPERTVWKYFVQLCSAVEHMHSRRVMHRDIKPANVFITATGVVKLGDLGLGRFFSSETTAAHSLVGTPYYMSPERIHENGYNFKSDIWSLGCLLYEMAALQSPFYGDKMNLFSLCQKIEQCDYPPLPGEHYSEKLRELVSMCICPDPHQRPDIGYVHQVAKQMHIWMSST
Macrophage colony-stimulating factor 1 receptor (Homo sapiens), sequence (P07333 whole entry): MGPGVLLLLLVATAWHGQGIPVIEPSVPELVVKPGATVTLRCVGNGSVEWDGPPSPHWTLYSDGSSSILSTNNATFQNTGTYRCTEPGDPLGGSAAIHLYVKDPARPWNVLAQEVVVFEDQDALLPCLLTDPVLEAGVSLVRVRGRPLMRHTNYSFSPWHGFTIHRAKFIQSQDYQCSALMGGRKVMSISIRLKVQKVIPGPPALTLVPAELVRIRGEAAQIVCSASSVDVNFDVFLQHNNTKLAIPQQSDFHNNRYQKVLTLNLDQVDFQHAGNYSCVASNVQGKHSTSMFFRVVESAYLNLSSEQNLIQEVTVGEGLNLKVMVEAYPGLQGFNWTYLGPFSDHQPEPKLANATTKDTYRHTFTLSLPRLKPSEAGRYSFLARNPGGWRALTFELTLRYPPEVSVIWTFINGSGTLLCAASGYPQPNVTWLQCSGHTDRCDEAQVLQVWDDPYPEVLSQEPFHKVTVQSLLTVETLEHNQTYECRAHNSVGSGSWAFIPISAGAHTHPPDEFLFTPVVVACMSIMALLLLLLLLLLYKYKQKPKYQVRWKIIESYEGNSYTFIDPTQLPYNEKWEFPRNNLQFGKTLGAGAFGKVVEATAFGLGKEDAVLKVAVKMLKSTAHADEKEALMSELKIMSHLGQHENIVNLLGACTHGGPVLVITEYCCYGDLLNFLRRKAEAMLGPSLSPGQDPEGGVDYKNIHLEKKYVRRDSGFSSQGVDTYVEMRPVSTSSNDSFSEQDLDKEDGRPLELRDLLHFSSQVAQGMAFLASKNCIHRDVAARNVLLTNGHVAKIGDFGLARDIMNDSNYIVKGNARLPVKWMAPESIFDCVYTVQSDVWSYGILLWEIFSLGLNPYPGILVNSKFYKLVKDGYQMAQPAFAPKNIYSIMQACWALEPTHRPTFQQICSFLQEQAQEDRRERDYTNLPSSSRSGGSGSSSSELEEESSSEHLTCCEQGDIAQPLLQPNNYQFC

With `CS(=O)(=O)CCNCc1coc(-c2ccc3ncnc(Nc4ccc(OCc5ccccc5)cc4)c3c2)c1` the inhibition [1] was 4.57%, the inhibition [2] was 2.15% and the inhibition [3] was 3.07%. It also gave an inhibition [4] of 4.2%, an inhibition [5] of 2.21% and an inhibition [6] of 1.54%. For the same compound, the inhibition [7] was 2.23%, the inhibition [8] was 2.37% and the inhibition [9] was 3.98%. It also gave an inhibition [10] of 8.97%, an inhibition [11] of 15.4% and an inhibition [12] of 4.26%. For the same compound, the inhibition [13] was 5.02%, the inhibition [14] was 5.49% and the inhibition [15] was 4.15%. It also gave an inhibition [16] of 4.45%, an inhibition [17] of 2.92% and an inhibition [18] of 0.22%. For the same compound, the inhibition [19] was 7.42% and the inhibition [20] was 1.47%.

Work on `COc1ccc2[nH]c3c4[nH]c5ccc(OC)cc5c4c4c(c3c2c1)C(=O)NC4=O` yielded an inhibition [1] of 36.3%, an inhibition [2] of 0.76% and an inhibition [3] of 1.99%. It also gave an inhibition [4] of 4.36%, an inhibition [5] of 5.74% and an inhibition [6] of 5.36%. For the same compound, the inhibition [7] was 5.14%, the inhibition [8] was 3.71% and the inhibition [9] was 5.28%. For the same compound, the inhibition [10] was 2.96%, the inhibition [11] was 2.1% and the inhibition [12] was 3.01%. It also gave an inhibition [13] of 9.29%, an inhibition [14] of 15.5% and an inhibition [15] of 92.7%. The inhibition [16] was 18.5%, the inhibition [17] was 63.5% and the inhibition [18] was 12.9%. The inhibition [19] was 50.9% and the inhibition [20] was 3.62%.

Source: ChEMBL document CHEMBL1961873, “Compounds: GSK PKIS; Assays: Nanosyn kinase panel” (2012)
